Several values for one entry are separate records, joined by “and”; a condition that tells them apart may be missing. Identical values can stand only once. Where a structure was tested more than once in an assay, its records may differ in their call. Activity calls are given as the source filed them. The calls were made as follows: active = hit-call score of the fitted dose curve at least 0.9, where 1 is the maximum; inactive = score below 0.9.
Each compound was assayed on Matrix Metallopeptidase 3 (MMP3), MMP3 (gene 4314) (assay: BSK_BF4T_MMP3: BioMAP Diversity Plus: BF4T Assay for Matrix Metallopeptidase 3 (MMP3) Biomarker Activity (AID 2284271)). Conditions: primary human bronchial epithelial cells with fibroblasts.
Experimental: BSK_BF4T is a cell-based, multiplexed-readout assay that uses bronchial epithelial cells and dermal fibroblasts, a human vascular primary cell, with measurements taken at 24 hours after chemical dosing in a microplate: 96-well plate.BSK_BF4T_MMP3 is an assay component measured in the BSK_BF4T assay. It measures MMP-3 antibody related to regulation of gene expression using ELISA technology.Data from the assay component BSK_BF4T_MMP3 was analyzed at the endpoint, BSK_BF4T_MMP3, in the positive analysis fitting direction relative to DMSO as the negative control and baseline of activity. Using a type of binding reporter, gain or loss-of-signal activity can be used to understand protein changes. To generalize the intended target to other relatable targets, this assay endpoint is annotated to the 'protease' intended target family, where the subfamily is 'matrix metalloproteinase'.
The levels of cell surface (or secreted, indicated by the prefix "s") biomarker endpoints were measured by ELISA. Overt cytotoxicity to cells in confluent adherent cultures (all systems other than the BT system) was assessed by measuring total protein levels using sulforhodamine B (SRB) staining in parallel cultures at the time of biomarker measurements, indicated as SRB endpoints. For proliferation assays for adherent cell types, individual cell types are cultured at sub-confluence and relative cell numbers quantified by SRB staining at time points optimized for each system (48 h: 3C and CASM3C systems; 72 h: BT and HDF3CGF systems; 96 h: SAg system). SRB was performed by staining cells with 0.1% SRB after fixation with 10% TCA and reading wells at 560 nm.Viability and proliferation of PBMC (T cells) was quantified by Alamar Blue reduction for the SAg and BT systems. For PBMC viability (referred to as PBMC Cytotoxicity within the assay endpoint names), cells were plated (75,000/well in a 96-well plate) and then chemical samples added for 1 h before addition of activators, SEB and TSST-1 (20 ng/mL final concentration each). Cells were incubated for 90 h. Then, Alamar Blue (20 uL/well) (Invitrogen, Cat DAL1100) was added for 6 h, and the plates were read with a fluorescence microplate reader at 546/580 nm (excitation/emission). For PBMC proliferation, cells were plated and activated as above but incubated for only 16 h prior to addition of Alamar Blue. Plates were read after 6 h.
For C=C(C)C(=O)OCC(F)(F)C(F)(F)C(F)(F)F, the outcome was “inactive”.
With C=C(C)C(=O)OCC(F)(F)C(F)(F)C(F)(F)C(F)(F)C(F)(F)C(F)(F)C(F)(F)F the outcome was “inactive”.
For FC(F)(F)C(F)(F)C(F)(F)C(F)(F)CCI, the outcome was “inactive” and the AC50 was 8.85 µM (active).
With O=C(O)C(F)(OC(F)(F)C(F)(OC(F)(F)C(F)(OC(F)(F)C(F)(F)C(F)(F)F)C(F)(F)F)C(F)(F)F)C(F)(F)F (stereo not given) the outcome was “inactive”.
For FC(F)(F)C(F)(F)C(F)(F)C(F)(F)C(F)(F)C(F)(F)C(F)(F)C(F)(F)F, the outcome was “inactive”.
O=C(O)C(F)(F)C(F)(F)C(F)(F)C(F)(F)F was tested, and the outcome was “inactive”.
With C=CC(F)(F)C(F)(F)C(F)(F)C(F)(F)C(F)(F)C(F)(F)C(F)(F)C(F)(F)C=C the outcome was “inactive”.
In the case of OCCCC(F)(F)C(F)(F)C(F)(F)C(F)(F)C(F)(F)C(F)(F)C(F)(F)F, the AC50 was 57.5 µM (active) and 32.4 µM (active).
With C=CC(=O)OCC(F)(F)C(F)(F)C(F)(F)C(F)(F)COC(=O)C=C the AC50 was 55.4 µM (active) and 6.99 µM (active).
For OCC(F)(F)C(F)(F)C(F)(F)C(F)F, the outcome was “inactive”.
With C=CC(=O)OCC(F)(F)C(F)(F)C(F)(F)C(F)(F)C(F)(F)C(F)(F)C(F)(F)F the outcome was “inactive”.
C=CC(F)(F)C(F)(F)C(F)(F)C(F)(F)C(F)(F)C(F)(F)C(F)(F)C(F)(F)F was tested, and the outcome was “inactive”.
For CCO[Si](CCC(F)(F)C(F)(F)C(F)(F)C(F)(F)C(F)(F)C(F)(F)F)(OCC)OCC, the outcome was “inactive”.
For COC(=O)CCC(F)(F)C(F)(F)C(F)(F)C(F)(F)F, the outcome was “inactive”.
For FC(F)(F)C(F)(F)C(F)(F)C(F)(F)C(F)(F)C(F)(F)CC1CO1 (stereo not given), the outcome was “inactive”.
In the case of O=C(O)C=C(C(F)(F)F)C(F)(F)F, the outcome was “inactive”.
For O=S(=O)(OCC(F)F)C(F)(F)F, the outcome was “inactive”.
In the case of O=C(CC(=O)C(F)(F)C(F)(F)F)C(F)(F)F, the outcome was “inactive”.
With FC(F)(F)C(F)(F)C(F)(F)C(F)(F)C(F)(F)CCI the outcome was “inactive”.
With OCC(F)(F)C(F)(F)C(F)(F)C(F)(F)C(F)(F)C(F)(F)F the outcome was “inactive”.
With O=C(O)C(F)(F)C(F)(F)OC(F)(F)F the outcome was “inactive”.
In the case of FC(F)(F)C(F)(F)C(F)(F)CI, the outcome was “inactive”.
For N=C(N)C(F)(F)C(F)(F)C(F)(F)C(F)(F)C(F)(F)C(F)(F)C(F)(F)F, the outcome was “inactive” and the AC50 was 33.6 µM (active).
For O=C(O)C(F)(OC(F)(F)C(F)(OC(F)(F)C(F)(F)C(F)(F)F)C(F)(F)F)C(F)(F)F (stereo not given), the outcome was “inactive”.
For NC(=O)C(F)(F)C(F)(F)C(F)(F)C(F)(F)F, the outcome was “inactive”.
With Cc1ccc(S(=O)(=O)OCC(F)(F)C(F)(F)C(F)(F)C(F)(F)C(F)(F)C(F)F)cc1 the outcome was “inactive”.
With O=C(O)C(F)(F)C(F)(F)C(F)(F)C(F)(F)C(F)(F)C(F)(F)C(F)(F)C(F)(F)Cl the AC50 was 52.7 µM (active) and 55.1 µM (active).
In the case of CC(C)(C)C(=O)CC(=O)C(F)(F)C(F)(F)C(F)(F)F, the outcome was “inactive”.
O=C(O)C(F)(F)C(F)(F)C(F)(F)C(F)(F)C(F)(F)C(F)(F)C(F)(F)C(F)(F)C(F)(F)C(F)(F)C(F)(F)C(F)(F)F was tested, and the outcome was “inactive”.
For FC(F)(F)C(F)(F)C(F)(F)C(F)(F)C(F)(F)C(F)(F)C(F)(F)Br, the outcome was “inactive”.
OCCCC(F)(F)C(F)(F)C(F)(F)F was tested, and the outcome was “inactive”.
For O=S(=O)(OCCOC(F)(F)F)C(F)(F)F, the outcome was “inactive”.
With O=C(O)C(F)(F)C(F)(F)C(F)(F)C(F)(F)C(F)(F)C(F)(F)C(F)(F)C(F)(F)C(F)(F)C(F)F the outcome was “inactive” and the AC50 was 30 µM (active).
For OCC(F)(F)C(F)(F)C(F)(F)F, the outcome was “inactive”.
For O=S(=O)(O)C(F)(F)C(F)(F)C(F)(F)C(F)(F)C(F)(F)C(F)(F)C(F)(F)F, the AC50 was 15.6 µM (active) and the outcome was “inactive”.
With FC(F)(F)C(F)(F)C(F)(F)C(F)(F)C(F)(F)C(F)(F)C(F)(F)C(F)(F)CCS the outcome was “inactive”.
